This is part of a sample that, as a whole, favours compounds with a hit. Of some 83,000 tested, about 20% had one in any assay.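 In brief: 96-well plates, 48 h treatment, single concentration, percent growth endpoint.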 The source made the active and inactive calls. How the source made its calls: active means growth percent below 10; inactive means the rest.
test system: SW-620 colon; assay: NCI-60 one-dose screen, 48 h (100 = growth as untreated, 0 = no growth, -100 = all killed); details: 10 µM unless noted

Row | Compound | growth
1 | CC1=C(C(=O)Nc2ccccc2)C(c2cccc3ccccc23)n2c(nc3ccccc32)N1 (stereo not drawn) | 67.6% (inactive)
2 | COc1ccc2nc(NC(=O)c3ccc(N(C)C)cc3)sc2c1 | 91.8% (inactive)
3 | C[C@H]1[C@@H](CC(=O)N[C@@H](Cc2coc3ccccc23)B(O)O)O[C@@H]2OC3(C)CC[C@H]4[C@H](C)CC[C@@H]1[C@@]24O3 | 3.32% (active)
4 | Fc1ccc(N2CC(Cn3c(C(F)(F)F)cc4c(Cl)ncnc43)C2)c(F)c1 | -79.6% (active)
5 | Cn1cc(-c2cc(N)n3nc(-c4c[nH]c5ccc(F)cc45)cc3n2)c2cc(Br)cnc21 | 17.2% (inactive)
6 | O=C1Nc2ccc(F)cc2/C1=C/C(=O)c1cc2ccccc2oc1=O | 20.9% (inactive)
7 | O=C(CSc1nc2ccccc2c(=O)[nH]1)NNC(=O)c1ccccc1Cl | 104% (inactive)
8 | CCCCNc1ccc2c3c(cccc13)C(=O)N(NCC(O)COc1ccc3c(C)cc(=O)oc3c1)C2=O (stereo not drawn) | 93.1% (inactive)
9 | COc1cc(CNC(=O)C[C@H](C)CCC=C(C)C)ccc1OCc1cn(-c2ccccc2Cl)nn1 | 80.2% (inactive)
10 | Cc1cccc(-c2ccccc2Oc2ccc3nnc(Cl)n3n2)c1 | 101% (inactive)
11 | CCOc1ccccc1[C@H]1C(C(=O)c2ccc(Cl)cc2)C2(N[C@@H]1c1ccccc1)C(=O)Nc1ccccc12 (stereo partly drawn) | 21% (inactive)
12 | CCc1ccccc1-c1nc(CN[C@@H]2C[C@@H]3C[C@H]([C@H]2C)C3(C)C)c(C)o1 | -43.5% (active)
13 | COc1cc(C=O)ccc1OC(=O)c1cc(-c2ccc(C)cc2)n(-c2ccc(S(C)(=O)=O)cc2)n1 | 124% (inactive)

From PubChem BioAssay (NCI)
